Screens: PubChem BioAssay, National Center for Advancing Translational Sciences (NCATS)
This is a sample that favours compounds with a hit; in the whole collection about 3.7% have one here.
DRV1 agonist: GPR32 (DRV1) agonism, beta-arrestin recruitment | CHO-K1 GPR32 beta-arrestin PathHunter luminescence, 90 min; zero percent set by DMSO-only wells | activation, % at 76.9 µM | hit rate 2.5% among 48,000;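 active = activation of at least 60% and not above a set upper limit, about 1 call in 100 departs from these limits; inconclusive = activation of 40% to 60%, or above that upper limit; inactive = activation under 40%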; note: 0% is about no effect
Target sequence (O75388 whole entry, looked up): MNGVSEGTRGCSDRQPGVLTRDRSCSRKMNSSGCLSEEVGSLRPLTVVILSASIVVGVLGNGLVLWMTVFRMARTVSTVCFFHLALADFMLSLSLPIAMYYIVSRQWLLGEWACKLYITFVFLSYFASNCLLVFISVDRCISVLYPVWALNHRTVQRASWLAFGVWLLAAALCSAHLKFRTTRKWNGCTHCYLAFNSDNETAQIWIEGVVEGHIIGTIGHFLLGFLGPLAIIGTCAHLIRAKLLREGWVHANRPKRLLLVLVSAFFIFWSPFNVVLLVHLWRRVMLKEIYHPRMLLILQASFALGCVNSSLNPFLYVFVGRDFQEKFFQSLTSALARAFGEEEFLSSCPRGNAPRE
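CHO-K1 cells stably expressing ProLink-tagged GPR32 and Enzyme Activator-tagged beta-arrestin were seeded at 2,500 cells/well overnight, exposed to compounds for 90 min at 37 °C, then read by beta-Gal complementation chemiluminescence after 1 h detection reagent.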
PTAP-TSG101 blk: TSG101-PTAP interaction inhibition, HIV-1 budding | Fluorescence polarization, FITC-PTAP peptide/Tsg101, 20 min | Potency, µM (highest dose often 115 µM), actives largely listed as inhibitors | 44,000 tested, under 10 active | Q99816; note: potency is the fitted concentration of half-maximal effect; 0% is about no effect
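Steps: Tsg101 binding domain (10 uM final) in HEPES pH 7.5/NaCl/Tween 20/EDTA/TCEP; add compound; add FITC-PTAP peptide (50 nM final); incubate 20 min r.t.; read polarization.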
GALK inhibitor: inhibits human galactokinase; recombinant GALK, Kinase-Glo ATP luminescence, 1 h; Potency, µM (titrated, usually from 57.5 µM), for inactives: at the highest dose activity, negative = inhibition, usual class: inhibitors; 44,000 tested, under 10 active; P51570;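 note: plate controls were full GALK reaction for no effect and reaction lacking GALK for full effect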
Target sequence (P51570 whole entry, looked up): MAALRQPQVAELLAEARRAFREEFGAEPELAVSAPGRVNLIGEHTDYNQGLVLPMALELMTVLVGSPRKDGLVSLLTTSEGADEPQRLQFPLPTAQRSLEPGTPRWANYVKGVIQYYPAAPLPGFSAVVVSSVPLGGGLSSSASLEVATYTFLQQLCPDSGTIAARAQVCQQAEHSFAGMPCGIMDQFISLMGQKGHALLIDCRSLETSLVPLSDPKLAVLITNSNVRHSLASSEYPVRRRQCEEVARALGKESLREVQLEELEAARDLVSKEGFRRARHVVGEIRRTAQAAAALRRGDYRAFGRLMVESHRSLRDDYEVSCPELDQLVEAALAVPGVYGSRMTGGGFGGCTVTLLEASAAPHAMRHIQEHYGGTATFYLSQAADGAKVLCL
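Human GALK (5 nM) was incubated with 35 uM ATP and 100 uM galactose in 20 mM HEPES pH 8.0 with MgCl2, NaCl, DTT and BSA for 1 h at room temperature. Remaining ATP was measured by Kinase-Glo Plus luminescence.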
FH mod: Identification of activators of human fumarate hydratase by quantitative high-throughput screening. Fumarate hydratase, mitochondrial (Homo sapiens), P07954. FH coupled MDH/diaphorase resazurin fluorescence, 15 min. Potency, µM (highest dose often 79.9 µM), for the others: at the highest dose activity change, negative = inhibition, hits mostly inhibitors. hit rate 0.22% among 54,000. AID 1347055, 2019; note: potency is the fitted concentration of half-maximal effect; % is set by controls: 0 for no effect and ±100 for the full control effect; the screen sought activators but most active calls are inhibition curves; nearly all actives have a fitted effect of over 45% in size
NTMT1 inhibitor: inhibitors of human N-terminal methyltransferase NTMT1; Q9BV86; NTMT1 MTase-Glo SAH luminescence, purified enzyme; Potency, µM (titrated, usually from 114 µM), inactives show at the highest dose activity change, negative = inhibition, usual class: inhibitors; hit rate 2.5% among 59,000; AID 1645870;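 note: potency is the fitted concentration of half-maximal effect; plate controls were DMSO vehicle for no effect and no enzyme for full effect; nearly all actives have a fitted effect of over 65% in size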
B2AR arrestin ag: agonists recruiting beta-arrestin to human beta2-adrenergic receptor; P07550; HTLA Tango cells, beta-arrestin recruitment, luciferase luminescence, 18 h; Potency, µM (doses to about 46.1 µM), most hits filed as activators; 44,000 tested, under 10 active; AID 1347077;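 note: potency is the fitted concentration of half-maximal effect; 0% = DMSO and full agonism = EC100 isoproterenol or metaproterenol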
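Tango cell line, 1% FBS DMEM; cpd titration up to 46 microM; 18 hr, 37 degrees C, 5% CO2. Luciferin/ATP substrate mix added, 15 min RT, luminescence. %Activity, CRC fitting, curve-class categorization.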
* = called active by the depositor; i = inactive; ? = inconclusive; / = not tested or not shown; ! = a repeat was not active; [ ] = remark or other dose. Unless noted, calls come from the whole dose curve; as a rule, active = well fitted curve in the direction sought with a large enough effect; inconclusive = small, poorly fitted or top-dose-only effect, or another doubt; inactive = no such curve, though single readings can be large; an effect the other way counts as inactive or inconclusive.

SMILES	DRV1 agonist	PTAP-TSG101 blk	GALK inhibitor	FH mod	NTMT1 inhibitor	B2AR arrestin ag
COCCOCCOc1ccc(C2=N[C@@](C)(C(=O)O)CS2)c(O)c1	/	/	/	?	7%[57.5 µM]	/
CNC(=O)C1CCN(c2nc(-c3ccc(Br)cc3)cs2)CC1	/	/	/	/	-20%	/
O=C(O)c1ccc(CCCc2ccc(OCCc3ccc(F)cc3)cc2)o1	/	/	/	2%	?	/
O=C(CC1C(=O)OCCN1Cc1ccccc1)Nc1cccc(C(F)(F)F)c1 (centres undefined)	112*	i	-1%	12%	2%	i
COc1ccc(-c2cc(C(=O)Nc3ccn(Cc4ccc(C)cc4)n3)no2)cc1OC	78*	i	3%	/	/	i
CCC(=O)Nc1ccc2nc(SCCOc3cccc(C)c3)sc2c1	86*	i	-1%	-8%	-2%	i
COc1cc(C(=O)Nc2ccc3nc4n(c(=O)c3c2)CCCCC4)cc(OC)c1OC	6	i	7%	-11%	50µM*	i
O=C1Nc2ccccc2/C1=C\c1ccc(O)cc1	/	/	/	/	-18%	/
O=C(CC1C(=O)Nc2ccccc21)OC[C@H]1O[C@@H](OCCc2ccc(O)cc2)[C@H](O)[C@@H](O)[C@@H]1O (some centres undefined)	/	/	/	0%[53.3 µM]	-19%[29.8 µM]	/
Cc1ccc(CNC(=O)c2c(C)oc3ncnc(N4CCOCC4)c23)cc1	-9	i	2%	7%	-29%	i
CCN(CC)c1ccc(NC(=O)C2CCN(c3nnc(-n4cccc4)s3)CC2)c(C)c1	60*	i	-7%	-15%	3%	i
O=C(/C=C/c1cn(CC(O)CN2CCCCCC2)c2ccccc12)c1ccccc1 (centres undefined)	4	i	1%	-23%	?	i
CC(C)(C)c1cnc(CSc2cnc(NC(=O)C3CCNCC3)s2)o1	/	/	/	6%[53.3 µM]	50µM*!	/
Cc1nc(-c2cccc(F)c2)sc1CCNC(=O)Cc1ccc(F)cc1	88*	i	1%	1%	?	i
Cc1ccc(Cn2c(=O)c3cccnc3n(CC(=O)Nc3cccc(C(F)(F)F)c3)c2=O)cc1	-8	i	-2%	-33%	8%	i
CCS(=O)(=O)c1ccccc1C(=O)N1CCN(c2nc3ccccc3s2)CC1	15	i	-2%	-24%	20%	i
COc1cccc(-n2cc(C(=O)Nc3ccccc3C(N)=O)c3ccccc3c2=O)c1	-11	i	0%	8%	89µM*	i
COc1cc(NC(=O)c2c(C)nn(-c3ccc(F)cc3)c2-n2cccc2)cc(OC)c1	103*	i	4%	-7%	?	i
O=C(Nc1ccc2oc(-c3cccnc3)nc2c1)c1ccc(-c2ccccc2)o1	-1	i	0%	7%	?	i
CC[C@@H]1C(=O)N(C)c2cnc(Nc3ccc(C(=O)NC4CCC(N5CCN(CC6CC6)CC5)CC4)cc3OC)nc2N1C(C)C (some centres undefined)	/	/	/	3%	25µM*!	/
O=C(NCCc1ccccc1)c1cc(Nc2ccccc2)nc2ccccc12	7	i	-2%	-25%	-5%	i
Cc1cc(NC(=O)Nc2nnc(C3CCCCC3)s2)ccc1F	/	/	/	/	6%	/
Cn1ccc2c(OCC(=O)NCc3ccccc3Cl)cccc2c1=O	86*	i	-7%	-1%	15%	i
Cc1cc(N2CCN(C)CC2)nc2ccc(NC(=O)Nc3ccc(F)cc3)cc12	30	i	2%	1%	?	i
O=C(NCCc1csc(-c2ccc(F)cc2)n1)c1cccc(F)c1	66*	i	-2%	-31%	-7%	i
SMILES	DRV1 agonist	PTAP-TSG101 blk	GALK inhibitor	FH mod	NTMT1 inhibitor	B2AR arrestin ag
COc1ccc(N2CCN(CCCNC(=O)c3c(C)nn(-c4ccc(F)cc4)c3-n3cccc3)CC2)cc1	63*	i	1%	-12%	1%	i
N#C/C(=C\c1ccc(-c2ccc(Cl)c(C(=O)O)c2)o1)c1nc2ccccc2[nH]1	-1	i	0%	40µM*	?	i
Cc1ccc(Cn2c(CCCNC(=O)c3ccco3)nc3ccccc32)cc1	24	i	-2%	/	/	i
NC(=O)c1cccc2cn(-c3ccc(C4CCCNC4)cc3)nc12 (centres undefined)	/	/	/	6%	-1%[57.5 µM]	/
COc1ccc(Nc2cc(C(=O)NCc3ccccc3)c3ccccc3n2)c(OC)c1	-31	i	8%	-34%	-4%	i
COc1ccc2c(c1O)OC[C@H]1c3ccc(O)cc3O[C@@H]21	/	/	/	-6%	?	/
CC(=O)N1CCN(c2ccc(OC[C@H]3CO[C@](Cn4ccnc4)(c4ccc(Cl)cc4Cl)O3)cc2)CC1	3	/	/	16%[53.3 µM]	22µM*!	/
O=C1Nc2ccccc2/C1=C/c1cc(Cl)c(O)c(Cl)c1	/	/	/	/	35µM*!	/
Cc1cccc(NC(=O)c2sc3nc(-c4cc5ccc(O)cc5oc4=O)[nH]c(=O)c3c2C)c1	2	i	2%	?	7.1µM*	i
Cc1ccc(CNc2nc(-c3ccccc3C(F)(F)F)nc3ccccc23)cc1	/	/	/	/	12%	/
Nc1nc(N)c2nc(-c3cccc(O)c3)cnc2n1	/	/	/	-4%	?	/
CCOc1ccc(NC(=O)Cn2c(=O)cc(C)c3c(C)nn(C)c32)cc1	18	i	-1%	-2%	0%	i
Cc1ccc(C(C)c2ccc(=O)n(CC(=O)NCCc3ccccc3)n2)cc1 (centres undefined)	/	/	/	/	1%	/
Cc1ccc(NC(=O)Cn2nc(C(F)(F)F)c3c2CCCC3)cc1	77*	i	2%	2%	-3%	i
CC(=O)Nc1sc2c(c1-c1ncco1)CCNC2	/	/	/	/	2%	/
COc1ccccc1C1c2c(-c3ccc(Cl)cc3)n[nH]c2C(=O)N1c1ccc(C)cc1 (centres undefined)	-21	i	6%	?	16%	i
Cc1cc(C)c(NS(=O)(=O)c2ccc3c(c2)NC(=O)CCS3)c(C)c1	83*	i	1%	-24%	-5%	i
Cc1ccc(C(=O)CSc2nc(C)cc(C)c2C(=O)Nc2cccc(C)c2)cc1	-26	i	1%	-18%	50µM*	i
